Hits are enriched below; roughly 1.5% of the tested compounds scored in any of these assays.
IDE act: human IDE activators in live cells, primary screen, fluorescence polarization, HEK cells, FAbeta-B substrate; Insulin-degrading enzyme (Homo sapiens), P14735; FAbeta-B cleavage; 0% vehicle, 100% cell-free pure enzyme wells; activation, % at 5.96 µM; 340,000 compounds, 0.073% hits;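 active = activation above the mean of all tested compounds plus 3 SD, set per screening campaign, cut at about 17% in these data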
MEX-5 binding: MEX-5 zinc finger RNA-binding disruptors – biochemical, C. elegans, fluorescence polarization, MLPCN library, primary screen; 300,000 compounds, 0.38% hits; Zinc finger protein mex-5 (Caenorhabditis elegans), Q9XUB2; activity score (negative = inhibition of binding), % at 10 µM; MEX-5/FITC-TCR2 RNA binding; hits give low values;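 active = inhibition past about -25% in most replicates, and total fluorescence under double the plate's negative control median, limit read from the data; inconclusive = replicates evenly split on the limit, or fluorescence at least double controls; inactive = too little inhibition in most replicates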;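 also: 0% = DMSO and -100% = 5 µM competing unlabeled TCR2 RNA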
IDE inh: human IDE inhibitors in live cells, primary screen, fluorescence polarization, HEK cells, FAbetaB substrate. 320,000 compounds, 0.41% hits. FAbetaB cleavage. Insulin-degrading enzyme (Homo sapiens), P14735. inhibition, % at 5.59 µM;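 active = percent inhibition above the average of all tested compounds plus 3 SD, set per screening campaign, cut at about 16% in these data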;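 also: IDE supplied by intact live HEK cells; FP after avidin binding of uncleaved biotin substrate so inhibition keeps polarization high; 0% = DMSO wells and 100% = 60 µM reference IDE inhibitor Ii1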
BCLXL inh: inhibitors of human Bcl-xL, primary screen, biochemical, fluorescence polarization, HTS | Bcl-2-like protein 1 (Homo sapiens), Q07817 | AID 2129, 2009 | GST-Bcl-xL / FITC-Bim BH3 peptide fluorescence polarization | inhibition, % at 10.9 µM | 320,000 compounds, 0.7% hits;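 active = inhibition above the mean of all tested compounds plus 3 SD, cutoff set per campaign, cut at about 30% in these data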;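 also: 0% = DMSO wells and 100% = unlabeled Bim-BH3 peptide competitor; inhibitors lower millipolarization by displacing the labeled peptide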
Target sequence (Q07817 whole entry, looked up): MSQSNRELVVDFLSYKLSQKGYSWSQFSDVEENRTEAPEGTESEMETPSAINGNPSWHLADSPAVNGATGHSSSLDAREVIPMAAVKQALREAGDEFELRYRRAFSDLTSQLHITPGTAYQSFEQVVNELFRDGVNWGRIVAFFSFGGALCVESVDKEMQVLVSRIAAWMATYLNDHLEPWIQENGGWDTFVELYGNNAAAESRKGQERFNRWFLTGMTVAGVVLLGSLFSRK
GLD-1 RNA inh: GLD-1/TGE RNA complex disruptors, primary screen, biochemical, fluorescence polarization; Female germline-specific tumor suppressor gld-1 (Caenorhabditis elegans), Q17339; purified GLD-1 + fluorescein TGE RNA; inhibition, % at 5.96 µM; 320,000 compounds, 0.44% hits;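 active = percent inhibition above a per-plate cutoff, the plate mean of test compounds plus 3 SD, cut at about 30% in these data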;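 also: 0% = DMSO wells with GLD-1 and probe and 100% = wells lacking GLD-1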
MCL1-BIM inh: inhibitors of MCL1 binding to BIM-BH3, primary screen, biochemical, fluorescence polarization; Induced myeloid leukemia cell differentiation protein Mcl-1 (Homo sapiens), Q07820; GST-MCL1 / FITC-Bim-BH3 fluorescence polarization; inhibition, % at 10.9 µM; 320,000 compounds, 0.68% hits;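 active = inhibition above the mean inhibition of all tested compounds plus 3 SD, set per campaign, cut at about 40% in these data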;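 also: 0% = DMSO wells and 100% = unlabeled Bim-BH3 peptide control; higher means more loss of mP so more displacement of Bim peptide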
Target sequence (Q07820 whole entry, looked up): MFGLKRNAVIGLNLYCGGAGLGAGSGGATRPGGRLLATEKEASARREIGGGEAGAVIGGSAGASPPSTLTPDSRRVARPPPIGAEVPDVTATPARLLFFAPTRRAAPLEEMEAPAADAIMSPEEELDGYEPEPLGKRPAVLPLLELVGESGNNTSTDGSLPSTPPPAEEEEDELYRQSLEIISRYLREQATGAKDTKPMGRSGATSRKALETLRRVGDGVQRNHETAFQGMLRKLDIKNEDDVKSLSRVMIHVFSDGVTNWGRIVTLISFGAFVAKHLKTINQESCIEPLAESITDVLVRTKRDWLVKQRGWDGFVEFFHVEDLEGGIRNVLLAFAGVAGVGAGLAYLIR
The depositor's hits bear a star.

How did CCOC(=O)CC1C(=O)NCCN1c1nc2ccc(C)cn2c(=O)c1/C=C1\SC(=S)N(C(C)CC)C1=O (stereo not given) do in these assays?
MEX-5 binding: -7; IDE inh: 43*; BCLXL inh: -43; GLD-1 RNA inh: -55; MCL1-BIM inh: -73

How did CCOc1ccc(C(=O)N/N=C/c2ccc(-c3ccc(S(=O)(=O)Nc4ncccn4)cc3)o2)cc1 do in these assays?
IDE act: -2; MEX-5 binding: 4; IDE inh: 4; BCLXL inh: 9; GLD-1 RNA inh: 0; MCL1-BIM inh: 9

What do the screens show for `CC1(OC(=O)C2CCCC2)C(=O)C=C2C=C(c3ccsc3)N(Cc3ccco3)C=C2C1=O` (stereo not given)?
IDE act: 1; MEX-5 binding: -3; IDE inh: 8; BCLXL inh: 34*; GLD-1 RNA inh: 12; MCL1-BIM inh: 38

How did CC1=C[C@H]2OC(=O)[C@@H](C)[C@H]2C[C@@H]2[C@H]1C[C@@H](O)[C@@]2(C)O do in these assays?
IDE act: 1; MEX-5 binding: 1; IDE inh: 1; BCLXL inh: 1; GLD-1 RNA inh: 114*; MCL1-BIM inh: 3

What do the screens show for `Cc1ccc(C(=O)NC(=S)N2CCCCCC2)cc1`?
IDE act: 2; IDE inh: -1; BCLXL inh: 8; GLD-1 RNA inh: 0; MCL1-BIM inh: 16

How did O=C(COc1ccc([N+](=O)[O-])cc1)NN=C1CCCC1 do in these assays?
IDE act: -1; MEX-5 binding: -2; IDE inh: 2; BCLXL inh: 3; GLD-1 RNA inh: 3; MCL1-BIM inh: 0

What do the screens show for `CCOc1ccc(NC(=O)N[C@@H](Cc2ccccc2)C(=O)O)cc1`?
IDE act: -2; MEX-5 binding: -1; IDE inh: 3; BCLXL inh: 9; GLD-1 RNA inh: 2; MCL1-BIM inh: 7

What do the screens show for `COc1ccc(OC)c(S(=O)(=O)N2CCC(C(=O)N3CCCCCC3)CC2)c1`?
IDE act: -5; MEX-5 binding: 0; IDE inh: 2; BCLXL inh: -1; GLD-1 RNA inh: 4; MCL1-BIM inh: -4

What do the screens show for `C=CCCCCCCCC(=O)OC`?
IDE act: 3; MEX-5 binding: 0; IDE inh: 5; BCLXL inh: 0; GLD-1 RNA inh: 3; MCL1-BIM inh: 0

Results for CN1CCc2nc(SCC(=O)Nc3cccc(F)c3)c(C#N)c(-c3cccs3)c2C1 ?
IDE act: -4; MEX-5 binding: 1; IDE inh: 3; BCLXL inh: 39*; GLD-1 RNA inh: 17; MCL1-BIM inh: 33

Results for COc1cccc(CN(C)C(=O)c2ccc(COc3ccc(Cl)cc3)cc2)c1OC ?
IDE act: -2; MEX-5 binding: 0; IDE inh: 10; BCLXL inh: 8; GLD-1 RNA inh: -5; MCL1-BIM inh: 4

What do the screens show for `CCN(CC)C(=O)c1sc2nc(-c3cccs3)cc(-c3ccc(Cl)cc3)c2c1N`?
IDE act: -4; MEX-5 binding: 1; IDE inh: 1; BCLXL inh: -1; GLD-1 RNA inh: -16; MCL1-BIM inh: -19

How did C#CCOCCOCCOCCNc1nc(N2CCN(C(=O)CCCCCCCCCCNC(=O)[C@@H](CCSC)n3cc(CCO)nn3)CC2)nc(N2CCN(C(=O)CCCCCCCCCCNC(=O)[C@H](CCCN=C(N)N)n3cc(C[C@@H](C)CC)nn3)CC2)n1 do in these assays?
IDE act: 45*; IDE inh: 8; BCLXL inh: -26; GLD-1 RNA inh: -1; MCL1-BIM inh: -161

What do the screens show for `OC(C#Cc1ccccn1)c1cccs1` (stereo not given)?
IDE act: 0; MEX-5 binding: -35*; IDE inh: 4; BCLXL inh: 42*; GLD-1 RNA inh: 21; MCL1-BIM inh: 44*

How did CCC(Oc1cc(Cl)ccc1Cl)C(=O)N1CCCN(C)CC1 (stereo not given) do in these assays?
IDE act: 4; MEX-5 binding: 0

What do the screens show for `CCOC(=O)c1sc(N2C(=O)C(O)=C(C(=O)c3ccco3)C2c2cccc([N+](=O)[O-])c2)nc1C` (stereo not given)?
IDE act: 6; MEX-5 binding: 2; IDE inh: -1; BCLXL inh: 9; GLD-1 RNA inh: 3; MCL1-BIM inh: 4

What do the screens show for `O=C(NNS(=O)(=O)c1ccc([N+](=O)[O-])cc1)C(=O)Nc1cccc(C(=O)O)c1`?
IDE act: 2; MEX-5 binding: -75*; IDE inh: 4; BCLXL inh: 3; GLD-1 RNA inh: 5; MCL1-BIM inh: 14

What do the screens show for `CN(C)c1ccc(/C=N/NC2=NS(=O)(=O)c3ccccc32)cc1`?
IDE act: 2; MEX-5 binding: -41*; IDE inh: 1; BCLXL inh: -7; GLD-1 RNA inh: -7; MCL1-BIM inh: -18

What do the screens show for `CCN1CCN(CCC(=O)Nc2cccc(C)c2)CC1`?
IDE act: 7; MEX-5 binding: -1; IDE inh: 1; BCLXL inh: 32*; GLD-1 RNA inh: 1; MCL1-BIM inh: 0

What do the screens show for `CCn1c(CSc2nnc(-c3ccncc3)n2CCOC)nc2cc(C(=O)O)ccc21`?
IDE act: 3; MEX-5 binding: -4; IDE inh: -2; BCLXL inh: 12; GLD-1 RNA inh: 14; MCL1-BIM inh: 13

How did CC(C)(C)C(=O)c1sc2nc(-c3cccs3)cc(C(F)(F)F)c2c1N do in these assays?
IDE act: 3; MEX-5 binding: -74*; IDE inh: -2; BCLXL inh: 20; GLD-1 RNA inh: -28; MCL1-BIM inh: 0

Results for COc1ccc(C(=O)Nc2ccc(S(=O)(=O)Nc3nccc(C)n3)cc2)cc1[N+](=O)[O-] ?
IDE act: 1; MEX-5 binding: -1; IDE inh: 0; BCLXL inh: -4; GLD-1 RNA inh: -3; MCL1-BIM inh: -7

What do the screens show for `CCN(CC)Cc1c(O)ccc2cc(-c3nc4ccccc4n3C)c(=O)oc12`?
IDE act: -1; MEX-5 binding: -7; IDE inh: 3; BCLXL inh: 36*; GLD-1 RNA inh: -7; MCL1-BIM inh: 30

How did COC(=O)CNc1ccc2c(c1)OCO2 do in these assays?
IDE act: 3; MEX-5 binding: -7; IDE inh: 2; BCLXL inh: 31*; GLD-1 RNA inh: 15; MCL1-BIM inh: 30

What do the screens show for `O=C1NC(=S)S/C1=C\c1ccc(SCc2ccco2)o1`?
IDE act: -7; IDE inh: -6; BCLXL inh: 66*; GLD-1 RNA inh: 13; MCL1-BIM inh: 75*

What do the screens show for `Cc1c(CN2CCC(CO)(CCOc3ccccc3)CC2)[nH]c2c(Cl)cccc12`?
IDE act: 28*; MEX-5 binding: 1; IDE inh: -4; BCLXL inh: 1; GLD-1 RNA inh: -1; MCL1-BIM inh: -1

How did CCCCCCCCCCCCCCCC[N+](C)(C)CCN(Cc1ccc(OC)cc1)c1ncccn1 do in these assays?
IDE act: 18*; IDE inh: -4; BCLXL inh: 15; GLD-1 RNA inh: -1; MCL1-BIM inh: -13

Results for CC1CCN(C(=O)/C(=C/c2ccccc2Cl)c2ccccc2)CC1 ?
IDE act: 1; MEX-5 binding: 0; IDE inh: 0; BCLXL inh: 6; GLD-1 RNA inh: 0; MCL1-BIM inh: 6

Screens from PubChem.
